# Unmarked numbers belong to inactive results. Records with an inconclusive call do not appear. Where a call stands in place of a potency, no number is given. Calls of active or inactive are those of the source. Unless noted, calls come from the whole dose curve; as a rule, active = well fitted curve in the direction sought with a large enough effect; inconclusive = small, poorly fitted or top-dose-only effect, or another doubt; inactive = no such curve, though single readings can be large; an effect the other way counts as inactive or inconclusive.
# How the values were obtained:
# [1] = target: Rap guanine nucleotide exchange factor 3 (Homo sapiens) (UniProt O95398); test: Confirmatory qHTS for antagonist of cAMP-regulated guanine nucleotide exchange factor 3 (EPAC1) (AID 1645880); conditions: EPAC1 Rap1B-BODIPY-GDP exchange, fluorescence; activity, negative = inhibition: at 115 µM (top of the series); note: nearly all actives have a fitted effect of over 55% in size; note: potency is the fitted concentration of half-maximal effect
# Rap guanine nucleotide exchange factor 3 (Homo sapiens), sequence (O95398 whole entry, looked up): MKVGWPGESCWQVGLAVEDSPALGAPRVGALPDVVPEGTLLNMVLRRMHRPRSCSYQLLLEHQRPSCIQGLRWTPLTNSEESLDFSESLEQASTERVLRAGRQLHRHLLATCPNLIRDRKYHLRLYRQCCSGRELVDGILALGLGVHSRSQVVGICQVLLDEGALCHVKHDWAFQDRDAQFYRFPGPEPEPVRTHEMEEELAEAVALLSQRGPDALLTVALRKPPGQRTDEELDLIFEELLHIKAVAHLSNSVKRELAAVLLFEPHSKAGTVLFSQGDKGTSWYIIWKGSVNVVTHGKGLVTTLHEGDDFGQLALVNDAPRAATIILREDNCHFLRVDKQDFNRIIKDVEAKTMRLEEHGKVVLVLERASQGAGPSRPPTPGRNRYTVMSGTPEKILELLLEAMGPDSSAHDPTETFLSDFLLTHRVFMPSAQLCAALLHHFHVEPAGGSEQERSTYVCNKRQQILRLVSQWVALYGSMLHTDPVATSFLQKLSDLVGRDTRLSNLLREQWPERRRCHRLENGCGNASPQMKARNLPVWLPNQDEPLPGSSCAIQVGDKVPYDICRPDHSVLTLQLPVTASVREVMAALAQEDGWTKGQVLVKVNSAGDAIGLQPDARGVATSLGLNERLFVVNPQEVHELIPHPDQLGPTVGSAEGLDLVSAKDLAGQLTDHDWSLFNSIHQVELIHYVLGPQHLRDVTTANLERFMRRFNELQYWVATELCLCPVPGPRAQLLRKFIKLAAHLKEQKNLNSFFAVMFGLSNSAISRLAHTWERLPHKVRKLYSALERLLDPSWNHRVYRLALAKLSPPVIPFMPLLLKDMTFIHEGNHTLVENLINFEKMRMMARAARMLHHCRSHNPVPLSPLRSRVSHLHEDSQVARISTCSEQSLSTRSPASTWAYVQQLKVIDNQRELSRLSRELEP
# In short: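 Nucleotide exchange uses 100 nM EPAC1, 250 nM RAP1B-BODIPY-GDP and 50 uM GDP, with compounds in a concentration-titration series. After 5 min at room temperature, fluorescence (480 nm ex/540 nm em) is read every 5 min for 30 min. Data are normalized to control ATA and DMSO.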
# [2] = target: Rap guanine nucleotide exchange factor 3 (Homo sapiens) (UniProt O95398); test: Confirmatory qHTS for agonist of cAMP-regulated guanine nucleotide exchange factor 3 (EPAC1) (AID 1645881); note: nearly all actives have a fitted effect of over 75% in size; note: potency is the fitted concentration of half-maximal effect;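 for activation: EPAC1 catalysed release of BODIPY-GDP from Rap1B seen as fluorescence loss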
# [3] = target: Rap guanine nucleotide exchange factor 3 (Homo sapiens) (UniProt O95398); test: Counterscreen qHTS for antagonist of cAMP-regulated guanine nucleotide exchange factor 3 (EPAC1) (AID 1645888);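 note: fluorescence loss as bound BODIPY-GDP is released from Rap1B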
# In short: (§1)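 Rap1B-BODIPY-GDP 250 nM + GDP 50 uM; cpds 7-pt, final 9.74 nM–152 uM (activator mode) or from 7.32 nM upwards (inhibitor mode); RT; FI 480/540 nm at 5 and 30 min, then ± cAMP, reread.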
# [4] = target: Rap guanine nucleotide exchange factor 3 (Homo sapiens) (UniProt O95398); test: Counterscreen qHTS for agonist of cAMP-regulated guanine nucleotide exchange factor 3 (EPAC1) (AID 1645889); note: nearly all actives have a fitted effect of over 40% in size; note: potency is the fitted concentration of half-maximal effect
# In short: as §1
# [5] = target: Rap guanine nucleotide exchange factor 4 (Homo sapiens) (UniProt Q8WZA2); test: Confirmatory qHTS for agonist of cAMP-regulated guanine nucleotide exchange factor 4 (EPAC2) (AID 1645884);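 note: nucleotide exchange releases bodipy-GDP from Rap1 and this lowers its fluorescence; nearly all actives have a fitted effect of over 65% in size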
# Rap guanine nucleotide exchange factor 4 (Homo sapiens), sequence (Q8WZA2 whole entry, looked up): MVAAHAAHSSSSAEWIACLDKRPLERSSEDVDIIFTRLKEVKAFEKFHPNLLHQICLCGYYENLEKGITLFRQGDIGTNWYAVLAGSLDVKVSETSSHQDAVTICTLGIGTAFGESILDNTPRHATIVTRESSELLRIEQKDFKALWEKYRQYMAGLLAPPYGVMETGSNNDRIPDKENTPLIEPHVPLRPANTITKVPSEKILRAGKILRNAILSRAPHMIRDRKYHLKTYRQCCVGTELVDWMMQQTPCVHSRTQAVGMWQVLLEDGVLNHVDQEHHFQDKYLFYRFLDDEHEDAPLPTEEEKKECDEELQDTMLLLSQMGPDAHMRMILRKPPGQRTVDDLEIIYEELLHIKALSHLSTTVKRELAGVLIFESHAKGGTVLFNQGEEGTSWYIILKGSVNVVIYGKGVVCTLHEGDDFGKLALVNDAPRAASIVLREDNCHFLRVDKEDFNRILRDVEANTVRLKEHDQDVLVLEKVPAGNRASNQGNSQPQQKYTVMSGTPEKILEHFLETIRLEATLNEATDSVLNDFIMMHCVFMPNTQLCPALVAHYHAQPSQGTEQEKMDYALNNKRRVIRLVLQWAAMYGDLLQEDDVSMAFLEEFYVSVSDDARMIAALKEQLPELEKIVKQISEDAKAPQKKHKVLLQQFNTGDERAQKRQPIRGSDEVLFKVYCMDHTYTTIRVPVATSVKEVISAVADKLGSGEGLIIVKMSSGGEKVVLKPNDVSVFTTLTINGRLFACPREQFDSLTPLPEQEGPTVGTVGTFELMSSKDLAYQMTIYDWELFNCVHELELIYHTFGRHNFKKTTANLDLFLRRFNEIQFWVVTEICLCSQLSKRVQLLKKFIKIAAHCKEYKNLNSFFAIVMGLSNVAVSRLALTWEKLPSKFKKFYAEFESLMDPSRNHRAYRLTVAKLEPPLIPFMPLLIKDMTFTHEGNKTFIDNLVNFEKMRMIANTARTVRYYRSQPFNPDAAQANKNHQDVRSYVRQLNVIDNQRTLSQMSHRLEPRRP
# [6] = target: Rap guanine nucleotide exchange factor 4 (Homo sapiens) (UniProt Q8WZA2); test: Confirmatory qHTS for antagonist of cAMP-regulated guanine nucleotide exchange factor 4 (EPAC2) (AID 1645885); note: nearly all actives have a fitted effect of over 25% in size
# [7] = target: Cytochrome P450 1A2 (Homo sapiens) (UniProt P05177); test: p450-cyp1a2 (AID 410; calls by dose curve; note: potency is the fitted concentration of half-maximal effect)
# Cytochrome P450 1A2 (Homo sapiens), sequence (P05177 whole entry, looked up): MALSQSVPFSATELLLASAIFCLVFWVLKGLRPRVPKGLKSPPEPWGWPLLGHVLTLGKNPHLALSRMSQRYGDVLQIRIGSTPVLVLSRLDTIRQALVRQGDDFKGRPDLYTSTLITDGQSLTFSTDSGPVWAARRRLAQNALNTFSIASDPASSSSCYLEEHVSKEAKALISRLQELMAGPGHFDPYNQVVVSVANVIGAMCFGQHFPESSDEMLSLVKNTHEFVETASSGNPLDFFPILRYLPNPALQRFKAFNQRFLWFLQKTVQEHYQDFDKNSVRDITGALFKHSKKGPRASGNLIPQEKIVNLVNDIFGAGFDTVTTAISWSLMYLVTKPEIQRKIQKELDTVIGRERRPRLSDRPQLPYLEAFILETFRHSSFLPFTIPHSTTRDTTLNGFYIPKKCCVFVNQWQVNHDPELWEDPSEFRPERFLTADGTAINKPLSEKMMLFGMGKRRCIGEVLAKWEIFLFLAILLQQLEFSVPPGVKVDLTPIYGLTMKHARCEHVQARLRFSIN
# In short: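 20nM CYP1A2 with 100uM Luciferin-ME (at Km) in 100mM KPO4; compound preincubated 10 min, NADPH regeneration added, 60 min at room temperature. Luciferin quantified by luminescence after detection reagent; normalized to 57 uM furafylline.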
# [8] = target: Glucocorticoid receptor (Homo sapiens) (UniProt P04150); test: GR-GFP Redistribution (AID 450;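 active = compounds whose dose series gives a full or clear partial fitted curve of increased nuclear translocation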; note: potency is the fitted concentration of half-maximal effect); conditions: U2OS GR-GFP nuclear translocation, laser cytometry, 2 h
# Glucocorticoid receptor (Homo sapiens), sequence (P04150 whole entry, looked up, the tested form may be a part): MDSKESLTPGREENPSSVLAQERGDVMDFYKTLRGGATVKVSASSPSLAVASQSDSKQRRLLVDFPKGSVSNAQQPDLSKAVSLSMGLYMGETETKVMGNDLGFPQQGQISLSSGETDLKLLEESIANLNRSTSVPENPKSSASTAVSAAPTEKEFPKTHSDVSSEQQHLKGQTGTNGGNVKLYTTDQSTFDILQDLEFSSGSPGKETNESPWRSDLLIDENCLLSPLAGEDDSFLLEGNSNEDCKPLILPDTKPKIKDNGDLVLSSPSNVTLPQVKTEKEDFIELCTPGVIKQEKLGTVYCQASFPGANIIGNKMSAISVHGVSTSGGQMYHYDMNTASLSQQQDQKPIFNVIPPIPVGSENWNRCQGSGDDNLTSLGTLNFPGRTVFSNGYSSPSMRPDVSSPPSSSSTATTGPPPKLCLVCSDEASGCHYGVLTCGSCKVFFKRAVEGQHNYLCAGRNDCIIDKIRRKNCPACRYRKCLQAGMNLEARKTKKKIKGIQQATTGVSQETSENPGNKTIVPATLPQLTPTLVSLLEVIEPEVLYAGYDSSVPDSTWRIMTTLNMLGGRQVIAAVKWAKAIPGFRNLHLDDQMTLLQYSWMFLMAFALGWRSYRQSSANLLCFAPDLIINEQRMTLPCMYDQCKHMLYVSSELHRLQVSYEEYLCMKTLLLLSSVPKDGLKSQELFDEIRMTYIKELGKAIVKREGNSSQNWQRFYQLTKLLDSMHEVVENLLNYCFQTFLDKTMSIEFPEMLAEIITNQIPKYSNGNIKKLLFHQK
# [9] = target: Glucocorticoid receptor (Homo sapiens) (UniProt P04150); test: GR-EFC Redistribution (AID 451; calls by dose curve; note: potency is the fitted concentration of half-maximal effect); conditions: CHO-K1 GR-EFC translocation, beta-gal luminescence, 2 h
# In short: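 Translocation of GR-ED fusion to nuclear EA restores b-gal, read by luminescence after 1 h room-temperature detection. Engineered CHO-K1 biosensor cells, 1,000/well, exposed 2 h at 37 C to titrations up to 46 uM final.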
# [10] = target: Mitogen-activated protein kinase 10 (Mus musculus) (UniProt Q61831); test: JNK3 AlphaScreen Assay (AID 530; active = well fitted curve in either direction with a large enough effect, not every such curve was filed as active;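 note: kinase came from lysate of stimulated human HepG2 cells; potency is the fitted concentration of half-maximal effect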)
# In short: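 Compound titrations were preincubated 15 minutes at room temperature with substrate, antibody and pre-activated JNK3-containing HepG2 lysate. Reactions were started with 10 uM ATP and stopped with EDTA-containing bead buffer for AlphaScreen detection.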
# [11] = target: Cytochrome P450 2C9 (Homo sapiens) (UniProt P11712); test: qHTS Assay for Inhibitors and Substrates of Cytochrome P450 2C9 (AID 883); note: potency is the fitted concentration of half-maximal effect; nearly all actives have a fitted effect of over 60% in size
# Cytochrome P450 2C9 (Homo sapiens), sequence (P11712 whole entry, looked up): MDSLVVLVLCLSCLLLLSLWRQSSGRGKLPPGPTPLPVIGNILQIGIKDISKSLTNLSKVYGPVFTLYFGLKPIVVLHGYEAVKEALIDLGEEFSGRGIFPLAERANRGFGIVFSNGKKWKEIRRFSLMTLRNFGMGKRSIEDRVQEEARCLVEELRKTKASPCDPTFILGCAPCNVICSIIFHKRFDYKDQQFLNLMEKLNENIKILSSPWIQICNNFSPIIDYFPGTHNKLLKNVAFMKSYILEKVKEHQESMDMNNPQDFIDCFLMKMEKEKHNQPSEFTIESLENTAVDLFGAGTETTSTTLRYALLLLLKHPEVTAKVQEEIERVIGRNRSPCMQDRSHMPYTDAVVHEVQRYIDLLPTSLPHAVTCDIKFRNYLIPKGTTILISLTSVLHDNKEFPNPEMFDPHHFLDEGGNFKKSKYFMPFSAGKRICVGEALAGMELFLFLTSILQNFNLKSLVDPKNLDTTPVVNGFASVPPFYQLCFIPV
# In short: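 Inhibition of CYP2C9 is scored as loss of luminescence, with 57uM sulphaphenazole defining 100% inhibition. Substrate Luciferin-H is used at 100uM, equal to its KM; enzyme at 10nM in 25mM KPO4, 60 min at 37C with NADPH regeneration.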
# [12] = target: Cytochrome P450 3A4 (Homo sapiens) (UniProt P08684); test: qHTS Assay for Inhibitors and Substrates of Cytochrome P450 3A4 (AID 884); note: potency is the fitted concentration of half-maximal effect; nearly all actives have a fitted effect of over 50% in size
# Cytochrome P450 3A4 (Homo sapiens), sequence (P08684 whole entry, looked up): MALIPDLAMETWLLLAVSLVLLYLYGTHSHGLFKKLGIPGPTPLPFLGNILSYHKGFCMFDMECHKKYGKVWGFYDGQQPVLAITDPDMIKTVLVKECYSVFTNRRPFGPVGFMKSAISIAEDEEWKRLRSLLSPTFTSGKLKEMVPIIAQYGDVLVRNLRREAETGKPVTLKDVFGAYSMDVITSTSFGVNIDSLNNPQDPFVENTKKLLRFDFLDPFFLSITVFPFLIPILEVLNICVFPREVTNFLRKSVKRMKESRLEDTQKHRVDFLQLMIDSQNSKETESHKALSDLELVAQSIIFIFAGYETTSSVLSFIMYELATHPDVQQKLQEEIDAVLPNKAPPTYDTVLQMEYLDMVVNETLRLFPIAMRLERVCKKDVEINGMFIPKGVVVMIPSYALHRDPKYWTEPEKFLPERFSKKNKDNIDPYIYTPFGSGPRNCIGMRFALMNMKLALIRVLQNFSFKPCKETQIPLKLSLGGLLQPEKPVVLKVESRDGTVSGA
# In short: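 20 nM human CYP3A4 with 25 uM Luciferin-PPXE (at KM) in 200 mM KPO4, preincubated 10 min with compound; NADPH regeneration started a 60 min RT reaction. Luciferin detected by luminescence, normalized to 57 uM ketoconazole as full inhibition.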
# [13] = target: Cytochrome P450 3A4 (Homo sapiens) (UniProt P08684); test: qHTS Assay for Activators of Cytochrome P450 3A4 (AID 885); note: nearly all actives have a fitted effect of over 65% in size
# In short: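 Steps: enzyme/substrate mix dispensed; compound added, 10 min RT; NADPH regeneration solution added, 60 min RT; luciferin detection buffer stops reaction; 20 min later luminescence measured.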
# [14] = target: Cytochrome P450 2D6 (Homo sapiens) (UniProt P10635); test: qHTS Assay for Inhibitors and Substrates of Cytochrome P450 2D6 (AID 891); note: potency is the fitted concentration of half-maximal effect; nearly all actives have a fitted effect of over 60% in size
# Cytochrome P450 2D6 (Homo sapiens), sequence (P10635 whole entry, looked up): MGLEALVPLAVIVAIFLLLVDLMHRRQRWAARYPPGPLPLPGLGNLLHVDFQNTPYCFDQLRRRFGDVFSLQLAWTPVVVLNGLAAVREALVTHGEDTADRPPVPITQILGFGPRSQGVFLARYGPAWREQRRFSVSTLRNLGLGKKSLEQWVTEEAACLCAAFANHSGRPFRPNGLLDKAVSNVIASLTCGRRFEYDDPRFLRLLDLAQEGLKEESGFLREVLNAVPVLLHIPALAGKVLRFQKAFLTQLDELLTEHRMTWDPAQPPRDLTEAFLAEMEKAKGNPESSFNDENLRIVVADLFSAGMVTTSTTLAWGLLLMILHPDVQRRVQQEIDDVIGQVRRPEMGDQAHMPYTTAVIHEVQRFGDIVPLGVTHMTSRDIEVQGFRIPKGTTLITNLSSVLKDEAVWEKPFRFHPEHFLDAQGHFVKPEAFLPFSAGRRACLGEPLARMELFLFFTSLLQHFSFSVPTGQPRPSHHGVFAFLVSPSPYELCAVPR
# In short: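 Human CYP2D6 (5 nM) with 30 uM Luciferin-ME EGE (at Km) in 100 mM KPO4, compound preincubated 10 min, then NADPH regeneration system for 60 min at room temperature. Luciferin read by luminescence; normalized to 1.43 uM quinidine.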
# [15] = target: Cytochrome P450 2C19 (Homo sapiens) (UniProt P33261); test: qHTS Assay for Inhibitors and Substrates of Cytochrome P450 2C19 (AID 899); note: potency is the fitted concentration of half-maximal effect; nearly all actives have a fitted effect of over 60% in size
# In short: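 5nM enzyme + 10uM Luciferin-H EGE (=KM), 50mM KPO4; cpd pin-transferred, 10 min 37C; NADPH regen, 60 min 37C; stopped w/ luciferin detection reagent, 20 min; luminescence. Normalized to 57uM ketoconazole (AC100).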
structure (smiles),measurement,setting,value
COc1ccccc1C1CC(=O)Oc2cc(C)c(Cl)c(C)c21 (centres undefined),Potency,[1],inactive
same,Potency,[2],inactive
same,"activity change, negative = inhibition",[3],3.69% [at 30.8 µM]
same,activation,[4],15.1% [at 30.8 µM]
O=C(Cc1c(F)cccc1Cl)Nc1ccc(S(=O)(=O)Nc2nccs2)cc1,Potency,[1],inactive
same,Potency,[2],inactive
same,"activity change, negative = inhibition",[3],4.41% [at 30.8 µM]
same,activation,[4],17.6% [at 30.8 µM]
COc1ccc(N2C(=O)CSC2c2ccccc2F)c(OC)c1 (centres undefined),Potency,[1],inactive
same,Potency,[2],inactive
same,Potency,[3],inactive
same,Potency,[4],inactive
C=CCOc1ccc(/C=N/NC(C)=O)cc1OCC,Potency,[1],inactive
same,Potency,[2],inactive
same,Potency,[3],inactive
same,Potency,[4],inactive
CC(C)c1nc2cc(Cl)ccc2n(Cc2ccccc2)c1=O,Potency,[1],inactive
same,Potency,[2],inactive
same,Potency,[3],inactive
same,Potency,[4],inactive
COc1ccc(NS(=O)(=O)c2ccc(S(=O)(=O)N3CCCC3)cc2)cc1,Potency,[1],inactive
same,Potency,[2],inactive
same,"activity change, negative = inhibition",[3],-8.86% [at 30.8 µM]
same,activation,[4],24.5% [at 30.8 µM]
CC1(C(=O)Nc2ccc3c(c2)OCO3)CCN1Cc1cccc2c1OCO2 (centres undefined),Potency,[1],inactive
same,Potency,[2],inactive
same,"activity change, negative = inhibition",[3],-9.44% [at 30.8 µM]
same,activation,[4],19.3% [at 30.8 µM]
COC(=O)c1ccc2nc(-c3ccc(F)cc3)c(CC3CCCCC3)n2c1,Potency,[1],inactive
same,Potency,[2],inactive
same,"activity change, negative = inhibition",[3],-8.86% [at 30.8 µM]
same,activation,[4],6.82% [at 30.8 µM]
Cc1ccc(S(=O)(=O)N2[C@@H](c3ccc(C(C)(C)C)cc3)C(C(=O)O)=CC[C@H]2c2cccc(Cl)c2)cc1,Potency,[1],47.8 µM (active)
same,Potency,[2],inactive
same,Potency,[4],inactive
O=C1OC(c2ccccc2)(c2cc(Br)c(O)c(Br)c2)c2ccccc21 (centres undefined),Potency,[1],84.9 µM (active)
same,Potency,[2],inactive
same,Potency,[4],inactive
CCOC(=O)C1Oc2ccccc2C(c2ccc(F)cc2)=C1C(=O)OC (centres undefined),Potency,[1],inactive
same,Potency,[2],inactive
same,"activity change, negative = inhibition",[3],-24.6% [at 30.8 µM]
same,activation,[4],13.2% [at 30.8 µM]
Fc1cc(F)cc(-c2c(-c3ccccc3)ncc3ccc(F)cc23)c1,Potency,[1],inactive
same,Potency,[2],inactive
same,Potency,[4],inactive
Cc1ccc(C2(c3noc(CN(C)CC4CCCCO4)n3)CCCC2)cc1 (centres undefined),Potency,[1],inactive
same,Potency,[2],inactive
same,"activity change, negative = inhibition",[3],-7.57% [at 30.8 µM]
same,activation,[4],-0.372% [at 30.8 µM]
Cc1ccc(S(=O)(=O)N2[C@@H](c3ccc(C(C)(C)C)cc3)C(C(=O)O)=CC[C@H]2c2ccc(Cl)cc2)cc1,Potency,[1],33.8 µM (active)
same,Potency,[2],inactive
same,Potency,[4],inactive
Cc1ccc(C2(c3noc(CN(C)Cc4ccccn4)n3)CCCC2)cc1,Potency,[1],inactive
same,Potency,[2],inactive
same,"activity change, negative = inhibition",[3],-21.5% [at 30.8 µM]
same,activation,[4],1.73% [at 30.8 µM]
COc1ccc(S(=O)(=O)N2CCCC2)c(Cl)c1Cl,Potency,[1],inactive
same,Potency,[2],inactive
same,"activity change, negative = inhibition",[3],12.2% [at 30.8 µM]
same,activation,[4],0.265% [at 30.8 µM]
CCCNC(=O)c1ccc(N2CCC3(CC2)CC(c2ccccc2)=NO3)c(NC(=O)c2ccccc2)c1,Potency,[1],inactive
same,Potency,[2],inactive
same,Potency,[3],inactive
same,Potency,[4],inactive
O=C(/C=C/c1cccc(Cl)c1Cl)OCC(=O)N1CCOCC1,Potency,[1],inactive
same,Potency,[2],inactive
same,Potency,[3],inactive
same,Potency,[4],inactive
O=C(c1noc2c1CCc1ccccc1-2)N1CCCc2ccccc21,Potency,[1],inactive
same,Potency,[2],inactive
same,Potency,[3],inactive
same,Potency,[4],inactive
CCOc1cc(C)c(S(=O)(=O)N2CCCCC2)cc1C,Potency,[1],inactive
same,Potency,[2],inactive
same,Potency,[3],inactive
same,Potency,[4],inactive
COc1ccccc1-c1oc2ccccc2c1-c1ccc2c(c1)OCO2,Potency,[1],inactive
same,Potency,[2],inactive
same,Potency,[4],inactive
C=C1SC(Nc2c(C)cc(C)cc2C)=NC12CCCCC2,Potency,[1],inactive
same,Potency,[2],inactive
same,Potency,[3],inactive
same,Potency,[4],inactive
Cc1cc2nc3c(=O)n(C)c(=O)n(C)c3nc2cc1N=CN(C)C,Potency,[1],inactive
same,Potency,[2],50.1 µM (active)
same,Potency,[4],44.7 µM (active)
COc1ccc(C(=O)N(Cc2ccccc2)c2cccc(C)c2)cc1,Potency,[1],inactive
same,Potency,[2],inactive
same,Potency,[3],inactive
same,Potency,[4],inactive
COC(=O)c1c(C)c2c(C)cc3ccccn3c-2c1C(=O)OC,Potency,[1],inactive
same,activation,[5],"10.6% [at 17.1 µM, percent relative to cAMP agonist control]"
same,Potency,[6],inactive
same,"activity change, negative = inhibition",[3],9.53% [at 30.8 µM]
COC(=O)c1cc2sc(Cl)cc2n1Cc1cc(C)ccc1C,Potency,[1],inactive
same,Potency,[5],inactive
same,Potency,[6],inactive
same,Potency,[3],inactive
COc1cc(C)c(S(=O)(=O)N2CCCC2)cc1C(C)C,Potency,[1],inactive
same,Potency,[2],inactive
same,activation,[4],14.6% [at 30.8 µM]
COc1cc2cc3c4c(cc(OC)c(OC)c4c2cc1OC)CCN3C,Potency,[7],0.0794 µM (active)
same,Potency,[8],> 46 µM
same,Potency,[9],> 46 µM
same,Potency,[10],0.158 µM (active)
same,Potency,[11],0.794 µM (active)
same,Potency,[12],3.98 µM (active)
same,outcome,[13],inactive
same,Potency,[14],3.98 µM (active)
same,Potency,[15],0.0501 µM (active)
same,Potency,[1],inactive
same,Potency,[2],inactive
O=C(O)c1cc(Nc2cc(Cl)c3nonc3c2[N+](=O)[O-])ccc1O,Potency,[1],9.53 µM (active)
same,Potency,[2],inactive
same,Potency,[4],inactive
COC(=O)C1=CC(C(=O)c2cccs2)=NN(c2ccc(OC)cc2)C1C(=O)OC (centres undefined),Potency,[1],inactive
same,activation,[5],"9.11% [at 17.1 µM, percent relative to cAMP agonist control]"
same,Potency,[6],inactive
same,"activity change, negative = inhibition",[3],-26% [at 30.8 µM]
